In paper PMC7862700, “An all-to-all approach to the identification of sequence-specific readers for epigenetic DNA modifications on cytosine”:

Experiments:
Assay in all cases: DAPPL (digital affinity profiling via proximity ligation, sequencing); 10 mM Tris-HCl pH 7.5, 50 mM NaCl, 1 mM DTT, 4% glycerol, room temperature, 30 min; GST-TFs on glutathione beads, 16-mer random dsDNA library, 0.1% formaldehyde crosslink after washing; high values mean tight binding
FEV = target: T1, FEV (Homo sapiens, UniProt Q99581 1-238); settings: protein: recombinant; tags: N-terminal GST; dsDNA, one strand shown
T1 sequence: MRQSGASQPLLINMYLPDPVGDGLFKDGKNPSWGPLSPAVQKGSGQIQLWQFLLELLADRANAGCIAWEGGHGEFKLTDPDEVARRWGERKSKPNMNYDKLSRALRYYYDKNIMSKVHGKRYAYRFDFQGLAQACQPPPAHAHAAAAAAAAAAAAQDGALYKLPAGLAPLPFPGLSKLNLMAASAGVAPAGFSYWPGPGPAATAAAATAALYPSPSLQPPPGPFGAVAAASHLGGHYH
Method in brief: (§1)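 Human transcription factors were made in yeast as GST fusions, captured on glutathione beads and barcoded with DNA. With a tag-only sample included, the pool was incubated with 200 nmole of a random double-stranded 16-mer DNA library in Tris/NaCl/DTT/glycerol buffer at room temperature for 30 min, then crosslinked with 0.1% formaldehyde after washing, ligated by proximity, amplified and sequenced. For binding signal, each hexamer's read frequency for a factor is divided by its frequency for the tag-only sample.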

ETV5 = ETV5 (Homo sapiens, UniProt P41161 1-510); settings: protein: recombinant; tags: N-terminal GST; dsDNA, one strand shown
Method in brief: as §1

HSF1 = HSF1 (Homo sapiens, UniProt Q00613 1-529); settings: protein: recombinant; tags: N-terminal GST; chain copies: 3; dsDNA, one strand shown
Method in brief: as §1

SPIC = target: T2, SPIC (Homo sapiens, UniProt Q8N5J4 1-248); settings: protein: recombinant; tags: N-terminal GST; dsDNA, one strand shown
T2 sequence: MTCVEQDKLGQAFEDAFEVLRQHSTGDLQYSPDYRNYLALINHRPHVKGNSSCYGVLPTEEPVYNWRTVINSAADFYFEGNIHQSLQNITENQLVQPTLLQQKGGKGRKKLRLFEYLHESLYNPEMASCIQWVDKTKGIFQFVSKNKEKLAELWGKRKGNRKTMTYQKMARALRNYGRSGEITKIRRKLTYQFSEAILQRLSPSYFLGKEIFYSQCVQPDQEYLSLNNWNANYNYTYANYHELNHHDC
Method in brief: as §1

ELF4 = ELF4 (Homo sapiens, UniProt Q99607 1-663); settings: protein: recombinant; tags: N-terminal GST; dsDNA, one strand shown
Method in brief: as §1

ELK4 = target: T3, ELK4 (Homo sapiens, UniProt P28324-2 1-405); settings: protein: recombinant; tags: N-terminal GST; dsDNA, one strand shown
T3 sequence: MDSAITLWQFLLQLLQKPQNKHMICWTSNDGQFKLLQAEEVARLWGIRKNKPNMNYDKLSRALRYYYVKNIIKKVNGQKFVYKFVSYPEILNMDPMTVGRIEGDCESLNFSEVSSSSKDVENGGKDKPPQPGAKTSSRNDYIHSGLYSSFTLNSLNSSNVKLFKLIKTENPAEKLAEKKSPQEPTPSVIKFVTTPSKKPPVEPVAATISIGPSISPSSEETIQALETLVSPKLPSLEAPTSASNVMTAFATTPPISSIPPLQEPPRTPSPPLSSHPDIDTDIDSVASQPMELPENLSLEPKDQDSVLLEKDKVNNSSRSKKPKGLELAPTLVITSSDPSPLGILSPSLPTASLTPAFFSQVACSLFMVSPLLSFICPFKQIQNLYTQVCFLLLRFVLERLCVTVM
Method in brief: as §1

ETV2 = target: T4, ETV2 (Homo sapiens, UniProt O00321 1-342); settings: protein: recombinant; tags: N-terminal GST; dsDNA, one strand shown
T4 sequence: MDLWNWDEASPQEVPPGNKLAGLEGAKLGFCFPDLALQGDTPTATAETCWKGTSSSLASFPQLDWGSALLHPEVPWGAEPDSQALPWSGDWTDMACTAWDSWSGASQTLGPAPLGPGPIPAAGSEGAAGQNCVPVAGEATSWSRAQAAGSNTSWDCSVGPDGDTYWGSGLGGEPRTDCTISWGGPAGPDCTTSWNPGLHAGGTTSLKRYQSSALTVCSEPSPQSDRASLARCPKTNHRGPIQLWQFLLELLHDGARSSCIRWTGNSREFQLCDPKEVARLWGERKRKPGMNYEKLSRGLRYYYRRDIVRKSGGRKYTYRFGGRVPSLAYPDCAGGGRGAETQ
Method in brief: as §1

ELF3 = target: T5, ELF3 (Homo sapiens, UniProt P78545 1-371); settings: protein: recombinant; tags: N-terminal GST; dsDNA, one strand shown
T5 sequence: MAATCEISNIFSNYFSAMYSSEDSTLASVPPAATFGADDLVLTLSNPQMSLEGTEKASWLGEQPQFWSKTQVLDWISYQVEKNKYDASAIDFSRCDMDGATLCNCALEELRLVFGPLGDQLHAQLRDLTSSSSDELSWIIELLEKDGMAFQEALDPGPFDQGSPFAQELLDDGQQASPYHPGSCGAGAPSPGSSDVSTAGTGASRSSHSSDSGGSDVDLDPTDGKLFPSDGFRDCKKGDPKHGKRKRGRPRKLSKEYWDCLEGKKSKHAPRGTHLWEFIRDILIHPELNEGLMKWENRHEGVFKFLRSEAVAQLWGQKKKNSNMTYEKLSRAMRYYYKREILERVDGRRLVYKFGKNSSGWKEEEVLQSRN
Method in brief: as §1

CRX = CRX (Homo sapiens, UniProt O43186 1-299); settings: protein: recombinant; tags: N-terminal GST; dsDNA, one strand shown
Method in brief: as §1

ETV1 = ETV1 (Homo sapiens, UniProt P50549 1-477); settings: protein: recombinant; tags: N-terminal GST; dsDNA, one strand shown
Method in brief: as §1

ERF = target: T6, ERF (Homo sapiens, UniProt P50548 1-548); settings: protein: recombinant; tags: N-terminal GST; dsDNA, one strand shown
T6 sequence: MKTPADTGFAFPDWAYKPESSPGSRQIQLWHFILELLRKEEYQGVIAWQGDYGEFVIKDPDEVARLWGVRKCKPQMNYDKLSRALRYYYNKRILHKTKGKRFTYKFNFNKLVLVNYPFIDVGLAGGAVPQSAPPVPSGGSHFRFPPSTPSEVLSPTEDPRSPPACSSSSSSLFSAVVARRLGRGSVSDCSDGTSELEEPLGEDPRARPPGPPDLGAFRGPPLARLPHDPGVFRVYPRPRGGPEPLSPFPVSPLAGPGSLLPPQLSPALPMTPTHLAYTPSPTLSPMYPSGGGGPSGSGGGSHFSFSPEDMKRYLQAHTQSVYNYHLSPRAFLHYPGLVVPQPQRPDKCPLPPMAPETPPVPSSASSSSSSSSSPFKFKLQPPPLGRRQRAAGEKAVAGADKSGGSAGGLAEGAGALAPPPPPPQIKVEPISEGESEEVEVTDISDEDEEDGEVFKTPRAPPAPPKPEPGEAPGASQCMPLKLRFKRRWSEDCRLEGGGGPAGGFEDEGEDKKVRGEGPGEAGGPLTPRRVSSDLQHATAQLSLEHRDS
Method in brief: as §1

ETV3L = target: T7, ETV3L (Homo sapiens, UniProt Q6ZN32 1-361); settings: protein: recombinant; tags: N-terminal GST; dsDNA, one strand shown
T7 sequence: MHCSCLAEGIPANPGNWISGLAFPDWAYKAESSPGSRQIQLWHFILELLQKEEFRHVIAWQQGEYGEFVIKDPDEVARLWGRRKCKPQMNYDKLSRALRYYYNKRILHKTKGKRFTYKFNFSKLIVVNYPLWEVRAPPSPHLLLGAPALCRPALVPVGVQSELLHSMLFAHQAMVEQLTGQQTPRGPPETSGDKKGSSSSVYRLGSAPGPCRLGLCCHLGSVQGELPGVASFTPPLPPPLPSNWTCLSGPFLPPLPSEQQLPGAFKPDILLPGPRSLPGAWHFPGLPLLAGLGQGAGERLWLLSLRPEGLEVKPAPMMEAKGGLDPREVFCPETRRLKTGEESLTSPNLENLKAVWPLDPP
Method in brief: as §1

ETS2 = target: T8, ETS2 (Homo sapiens, UniProt P15036 1-469); settings: protein: recombinant; tags: N-terminal GST; dsDNA, one strand shown
T8 sequence: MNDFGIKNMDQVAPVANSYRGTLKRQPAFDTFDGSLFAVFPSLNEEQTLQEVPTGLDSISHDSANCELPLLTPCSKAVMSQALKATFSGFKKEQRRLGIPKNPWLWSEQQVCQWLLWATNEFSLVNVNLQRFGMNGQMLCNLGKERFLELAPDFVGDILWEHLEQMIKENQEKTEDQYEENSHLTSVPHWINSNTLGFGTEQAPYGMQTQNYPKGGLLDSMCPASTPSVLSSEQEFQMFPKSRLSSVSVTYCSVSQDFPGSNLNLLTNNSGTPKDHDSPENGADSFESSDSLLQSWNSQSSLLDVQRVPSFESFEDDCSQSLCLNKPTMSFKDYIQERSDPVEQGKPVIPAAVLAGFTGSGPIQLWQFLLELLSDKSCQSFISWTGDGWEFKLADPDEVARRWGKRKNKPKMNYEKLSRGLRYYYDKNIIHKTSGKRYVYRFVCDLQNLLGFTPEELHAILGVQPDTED
Method in brief: as §1

SPDEF = target: T9, SPDEF (Homo sapiens, UniProt O95238 1-335); settings: protein: recombinant; tags: N-terminal GST; dsDNA, one strand shown
T9 sequence: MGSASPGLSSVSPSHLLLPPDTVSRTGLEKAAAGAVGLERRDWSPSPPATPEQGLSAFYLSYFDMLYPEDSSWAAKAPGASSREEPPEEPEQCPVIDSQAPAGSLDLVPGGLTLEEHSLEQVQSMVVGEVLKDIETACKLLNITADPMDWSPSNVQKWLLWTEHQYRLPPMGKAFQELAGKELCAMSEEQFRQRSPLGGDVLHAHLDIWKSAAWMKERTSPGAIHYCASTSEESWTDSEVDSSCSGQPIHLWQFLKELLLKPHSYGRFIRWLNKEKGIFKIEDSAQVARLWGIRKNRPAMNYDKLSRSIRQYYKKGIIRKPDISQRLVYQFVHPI
Method in brief: as §1

ETV7 = target: T10, ETV7 (Homo sapiens, UniProt Q9Y603 1-341); settings: protein: recombinant; tags: N-terminal GST; dsDNA, one strand shown
T10 sequence: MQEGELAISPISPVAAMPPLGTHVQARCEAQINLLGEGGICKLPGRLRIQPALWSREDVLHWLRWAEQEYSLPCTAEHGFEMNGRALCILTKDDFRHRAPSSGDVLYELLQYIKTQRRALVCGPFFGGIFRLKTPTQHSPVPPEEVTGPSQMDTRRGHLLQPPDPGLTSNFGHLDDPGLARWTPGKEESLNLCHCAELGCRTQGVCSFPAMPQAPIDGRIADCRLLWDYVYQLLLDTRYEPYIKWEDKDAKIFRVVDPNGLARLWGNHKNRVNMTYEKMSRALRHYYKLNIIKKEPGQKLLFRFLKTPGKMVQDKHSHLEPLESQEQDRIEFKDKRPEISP
Method in brief: as §1

ELF5 = target: T11, ELF5 (Homo sapiens, UniProt Q9UKW6-2 1-255); settings: protein: recombinant; tags: N-terminal GST; dsDNA, one strand shown
T11 sequence: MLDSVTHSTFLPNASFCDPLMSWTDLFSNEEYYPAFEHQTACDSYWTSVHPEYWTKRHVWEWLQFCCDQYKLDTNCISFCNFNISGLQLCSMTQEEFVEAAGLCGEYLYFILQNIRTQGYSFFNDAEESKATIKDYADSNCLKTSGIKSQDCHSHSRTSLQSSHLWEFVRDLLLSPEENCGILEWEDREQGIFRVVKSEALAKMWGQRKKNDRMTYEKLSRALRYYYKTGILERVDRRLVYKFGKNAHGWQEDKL
Method in brief: as §1

ETV3 = target: T12, ETV3 (Homo sapiens, UniProt P41162-2 1-143); settings: protein: recombinant; tags: N-terminal GST; dsDNA, one strand shown
T12 sequence: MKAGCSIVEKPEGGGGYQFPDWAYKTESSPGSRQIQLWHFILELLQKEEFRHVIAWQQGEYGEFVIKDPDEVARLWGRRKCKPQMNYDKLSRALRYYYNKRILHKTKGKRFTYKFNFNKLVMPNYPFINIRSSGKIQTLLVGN
Method in brief: as §1

ETV6 = ETV6 (Homo sapiens, UniProt P41212 1-452); settings: protein: recombinant; tags: N-terminal GST; dsDNA, one strand shown
Method in brief: as §1

Chain of CRX (O43186 whole entry): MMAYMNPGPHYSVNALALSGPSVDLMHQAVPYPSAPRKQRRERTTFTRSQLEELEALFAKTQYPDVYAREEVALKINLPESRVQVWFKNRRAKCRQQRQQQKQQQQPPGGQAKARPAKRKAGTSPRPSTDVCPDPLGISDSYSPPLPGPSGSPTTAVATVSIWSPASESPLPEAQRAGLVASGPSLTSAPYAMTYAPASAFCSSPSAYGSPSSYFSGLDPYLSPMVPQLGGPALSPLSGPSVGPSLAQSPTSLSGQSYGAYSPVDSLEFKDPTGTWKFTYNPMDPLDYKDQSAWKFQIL
Chain of ETV5 (P41161 whole entry): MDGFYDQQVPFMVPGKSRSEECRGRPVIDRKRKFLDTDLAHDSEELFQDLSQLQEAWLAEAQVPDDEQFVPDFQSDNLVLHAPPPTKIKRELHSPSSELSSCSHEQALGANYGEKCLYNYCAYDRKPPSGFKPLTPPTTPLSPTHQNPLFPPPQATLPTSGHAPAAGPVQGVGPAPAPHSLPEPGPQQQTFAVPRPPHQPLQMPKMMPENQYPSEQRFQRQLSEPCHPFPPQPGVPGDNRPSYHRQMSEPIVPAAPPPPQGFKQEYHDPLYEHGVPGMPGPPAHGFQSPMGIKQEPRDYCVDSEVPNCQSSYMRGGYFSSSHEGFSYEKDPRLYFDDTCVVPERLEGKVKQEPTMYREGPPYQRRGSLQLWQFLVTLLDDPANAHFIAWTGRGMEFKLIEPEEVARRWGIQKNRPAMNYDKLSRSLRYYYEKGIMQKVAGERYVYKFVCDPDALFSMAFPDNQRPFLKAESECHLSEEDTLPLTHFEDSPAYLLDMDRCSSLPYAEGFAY
Chain of HSF1 (Q00613 whole entry): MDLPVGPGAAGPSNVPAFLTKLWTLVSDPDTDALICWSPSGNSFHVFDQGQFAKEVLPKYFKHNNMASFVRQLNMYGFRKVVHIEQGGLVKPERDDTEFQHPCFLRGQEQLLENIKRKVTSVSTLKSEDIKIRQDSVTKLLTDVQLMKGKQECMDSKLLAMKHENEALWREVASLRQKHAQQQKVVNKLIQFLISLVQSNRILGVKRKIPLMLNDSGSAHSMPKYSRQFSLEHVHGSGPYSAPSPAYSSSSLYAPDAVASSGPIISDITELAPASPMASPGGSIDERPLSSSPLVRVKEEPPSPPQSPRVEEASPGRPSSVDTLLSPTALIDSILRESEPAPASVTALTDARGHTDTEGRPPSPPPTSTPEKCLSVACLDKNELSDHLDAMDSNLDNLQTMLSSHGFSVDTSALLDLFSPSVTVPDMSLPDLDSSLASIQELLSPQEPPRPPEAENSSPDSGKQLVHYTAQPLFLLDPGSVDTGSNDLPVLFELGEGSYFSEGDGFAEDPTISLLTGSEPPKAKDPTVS
Chain of ETV6 (P41212 whole entry): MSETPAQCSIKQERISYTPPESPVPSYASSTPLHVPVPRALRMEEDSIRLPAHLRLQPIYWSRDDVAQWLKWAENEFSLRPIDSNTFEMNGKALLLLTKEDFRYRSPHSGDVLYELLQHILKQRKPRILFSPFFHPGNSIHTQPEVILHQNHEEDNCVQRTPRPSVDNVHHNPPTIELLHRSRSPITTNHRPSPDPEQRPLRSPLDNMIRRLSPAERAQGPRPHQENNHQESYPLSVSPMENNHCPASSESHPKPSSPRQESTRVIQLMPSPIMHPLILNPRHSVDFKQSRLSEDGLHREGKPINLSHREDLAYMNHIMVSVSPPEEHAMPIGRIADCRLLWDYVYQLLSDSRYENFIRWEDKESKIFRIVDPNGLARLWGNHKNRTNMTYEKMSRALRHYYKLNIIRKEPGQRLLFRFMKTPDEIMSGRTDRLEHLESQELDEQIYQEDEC
Chain of ETV1 (P50549 whole entry): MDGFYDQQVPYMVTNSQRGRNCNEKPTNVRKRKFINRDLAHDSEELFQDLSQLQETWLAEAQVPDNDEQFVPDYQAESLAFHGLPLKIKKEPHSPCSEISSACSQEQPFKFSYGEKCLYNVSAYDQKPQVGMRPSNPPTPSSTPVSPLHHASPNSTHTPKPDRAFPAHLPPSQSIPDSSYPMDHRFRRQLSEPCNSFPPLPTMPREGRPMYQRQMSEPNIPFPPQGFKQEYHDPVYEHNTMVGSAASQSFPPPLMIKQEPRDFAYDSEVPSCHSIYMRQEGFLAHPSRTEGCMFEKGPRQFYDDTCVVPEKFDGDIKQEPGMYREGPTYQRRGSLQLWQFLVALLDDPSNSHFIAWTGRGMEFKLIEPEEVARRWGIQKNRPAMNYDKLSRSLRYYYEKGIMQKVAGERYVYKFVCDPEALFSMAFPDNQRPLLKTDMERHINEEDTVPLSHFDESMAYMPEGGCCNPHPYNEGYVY
Chain of ELF4 (Q99607 whole entry): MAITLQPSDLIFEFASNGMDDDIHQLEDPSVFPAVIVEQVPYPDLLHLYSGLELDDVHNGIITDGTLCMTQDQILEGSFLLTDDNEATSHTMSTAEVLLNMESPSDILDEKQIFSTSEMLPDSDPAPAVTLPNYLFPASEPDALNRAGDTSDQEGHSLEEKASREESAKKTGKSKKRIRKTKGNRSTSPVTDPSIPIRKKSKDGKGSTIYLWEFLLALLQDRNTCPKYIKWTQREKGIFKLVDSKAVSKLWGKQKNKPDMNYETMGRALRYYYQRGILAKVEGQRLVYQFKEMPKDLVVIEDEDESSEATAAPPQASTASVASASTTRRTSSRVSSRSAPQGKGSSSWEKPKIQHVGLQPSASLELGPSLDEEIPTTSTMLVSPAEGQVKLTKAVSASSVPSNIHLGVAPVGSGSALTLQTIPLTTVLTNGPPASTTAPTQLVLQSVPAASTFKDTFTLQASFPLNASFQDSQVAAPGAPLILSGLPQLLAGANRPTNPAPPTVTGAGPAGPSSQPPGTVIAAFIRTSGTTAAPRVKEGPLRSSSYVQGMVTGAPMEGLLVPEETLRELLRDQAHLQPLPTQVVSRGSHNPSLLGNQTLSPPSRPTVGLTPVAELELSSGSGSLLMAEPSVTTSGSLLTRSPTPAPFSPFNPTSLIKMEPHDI

## GTAAAA
FEV
  binding signal: 1.07 fold enrichment (6-mer frequency, TF over GST control)
ETV5
  binding signal: 1.19 fold enrichment (6-mer frequency, TF over GST control)
HSF1
  binding signal: 1.11 fold enrichment (6-mer frequency, TF over GST control)
SPIC
  binding signal: 1.13 fold enrichment (6-mer frequency, TF over GST control)
ELF4
  binding signal: 1.14 fold enrichment (6-mer frequency, TF over GST control)
ELK4
  binding signal: 1.02 fold enrichment (6-mer frequency, TF over GST control)
ETV2
  binding signal: 1.21 fold enrichment (6-mer frequency, TF over GST control)
ELF3
  binding signal: 1.13 fold enrichment (6-mer frequency, TF over GST control)
CRX
  binding signal: 1.03 fold enrichment (6-mer frequency, TF over GST control)
ETV1
  binding signal: 1.06 fold enrichment (6-mer frequency, TF over GST control)
ERF
  binding signal: 1.13 fold enrichment (6-mer frequency, TF over GST control)
ETV3L
  binding signal: 1.14 fold enrichment (6-mer frequency, TF over GST control)
ETS2
  binding signal: 1.13 fold enrichment (6-mer frequency, TF over GST control)
SPDEF
  binding signal: 1.09 fold enrichment (6-mer frequency, TF over GST control)
ETV7
  binding signal: 1.18 fold enrichment (6-mer frequency, TF over GST control)
ELF5
  binding signal: 1.18 fold enrichment (6-mer frequency, TF over GST control)
ETV3
  binding signal: 1.16 fold enrichment (6-mer frequency, TF over GST control)
ETV6
  binding signal: 1.14 fold enrichment (6-mer frequency, TF over GST control)
